From PubChem BioAssay (Tox21) come the findings set out here.

The structures appear in SMILES notation. Unmarked numbers belong to inactive results. Results filed as inconclusive are left out. Activity calls are given as the source filed them. Unless noted, calls follow the shape of the dose curve; as a rule, active = well fitted curve in the direction sought with a large enough effect in the repeat runs; inconclusive = weak or mixed curves; inactive = no such curve, though single readings can be large; an effect the other way counts as inactive or inconclusive.

The nature of assay [1]: qHTS assay to identify small molecule antagonists of the sonic hedgehog signaling (Shh) pathway (AID 1259369; calls by dose curve; also: nearly all actives have a fitted effect of over 45% in size; also: potency is read from the fitted curve at half-maximal effect). A digest of the protocol: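 3T3Gli1-Luc, conditioned-medium-stimulated, 24hr cpd, 37C/5% CO2; Gli1-driven firefly Luc luminescence after 30min RT with luciferase reagent. Cells plated 4hr before cpd.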
The nature of assay [2]: qHTS assay to identify small molecule agonists of the androgen receptor (AR) signaling pathway in the presence of an antagonist - cell viability counter screen (AID 1259379). Also: nearly all actives have a fitted effect of over 25% in size. Also: potency is read from the fitted curve at half-maximal effect. A digest of the protocol:
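Cells: MDA-kb2 (MMTV-luc, AR and GR elements), 3,000/well, 5 hr settle. Added: nilutamide 3.0uM final, then compounds (15 conc.). Incubation: 16 hr, 37C, no CO2. Read-out: CellTiter-Fluor, 1 hr, fluorescence.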

Assay [3] is described as follows: qHTS assay to identify small molecule agonists of the estrogen receptor beta (ER-beta) signaling pathway - cell viability counter screen (AID 1259380). Also: nearly all actives have a fitted effect of over 30% in size. In a few lines: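 HEK293T ER-beta-UAS-bla; 2% CS-FBS; 6 hr pre-plate, 16 hr cpd at 37C/5% CO2; LiveBLAzer read first, then CellTiter-Glo 30 min RT, luminescence.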
Assay [4] concerns the target Androgen receptor (Homo sapiens) (UniProt P10275). Description: qHTS assay to identify small molecule agonists of the androgen receptor (AR) signaling pathway in the presence of an antagonist (AID 1259381; calls by dose curve; also: nearly all actives have a fitted effect of over 15% in size). In a few lines:
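MDA-kb2 cells, 3,000/well, rested 5hr at 37C/0% CO2 → nilutamide 3.0uM final or buffer → compounds, 15 conc. → 16hr at 37C → ONE-Glo, 30min RT → luminescence.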

Assay [5] is described as follows: qHTS assay to identify small molecule antagonists of the estrogen receptor beta (ER-beta) signaling pathway - cell viability counter screen (AID 1259382).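 Also: HEK293T cells carrying ER-beta-UAS-bla reporter stimulated with estradiol; series mostly up to about 92 µM; nearly all actives have a fitted effect of over 55% in size.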 A digest of the protocol: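 Cells: ER-beta-UAS-bla HEK293T, 2,000/well, 2% CS-FBS, 6 hr settle. Cpd + E2 (1nM final), 16 hr, 37C/5% CO2. Bla FRET substrate 2 hr RT, then CellTiter-Glo 30 min RT, luminescence.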

A short description of assay [6]: qHTS assay to identify small molecule agonists or antagonists of the thyroid stimulating hormone receptor (TSHR) signaling pathway - wild type cell line counter screen (AID 1259384; calls by dose curve). In a few lines: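 Counter screen in untransfected Hek293: compounds (15-point titration, triplicate) plus phosphodiesterase inhibitor Ro20-1724 added after 18 h plating; 30 min RT. Intracellular cAMP via competitive d2/cryptate immunoassay, 1 h incubation.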

For assay [7], the target named is Thyrotropin receptor (Homo sapiens) (UniProt P16473). The assay can be described thus: qHTS assay to identify small molecule antagonists of the thyroid stimulating hormone receptor (TSHR) signaling pathway (AID 1259385; calls by dose curve; also: nearly all actives have a fitted effect of over 20% in size). A digest of the protocol: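 Antagonist mode: compound-treated TSHR-expressing HEK293 cells were stimulated with 1.5 ng/mL TSH (final) in presence of Ro20-1724 for 30 min at RT. HTRF cAMP detection after 1 h; each compound tested at 15 concentrations, triplicate.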

Assay [8] is described as follows: qHTS assay to identify small molecule agonists of the estrogen receptor alpha (ER-alpha) signaling pathway in the presence of an antagonist - cell viability counter screen (AID 1259386).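 Also: series mostly up to about 92 µM; cells exposed to compounds for 22 h at 37 °C before the viability read; nearly all actives have a fitted effect of over 30% in size.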 A digest of the protocol: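 VM7Luc4E2, stripped-serum pre-culture 5 d; 24hr plating; +ICI-182,780 10.0nM final; cpds 15 conc, 22hr, 37C/5% CO2; CellTiter-Fluor added at 21hr, fluorescence 1hr later.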

Assay [9] addresses Progesterone receptor (Homo sapiens) (UniProt P06401). The assay can be described thus: qHTS assay to identify small molecule agonists of the progesterone receptor (PR) signaling pathway (AID 1346784; calls by dose curve; also: nearly all actives have a fitted effect of over 30% in size). A digest of the protocol:
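Using charcoal-stripped serum (2%) to limit endogenous steroids, PR-UAS-bla HEK 293T cells received compounds for 16 hr at 37C after 6 hr plating; beta-lactamase FRET fluorescence was recorded following 2 hr substrate loading at room temperature.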

Assay [10] shares this target. The assay can be described thus: qHTS assay to identify small molecule antagonists of the progesterone receptor (PR) signaling pathway (AID 1346795; active = well fitted inhibition curve with a large enough effect in the signal ratio in the repeat runs, not every such curve was filed as active; the % refers to the signal ratio). A digest of the protocol:
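Inhibition of R5020-induced (1 nM final) beta-lactamase reporter signal in PR-UAS-bla HEK293T cells was scored by FRET fluorescence after overnight (16 hr) compound treatment.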

The nature of assay [11]: qHTS assay to identify small molecule antagonists of the progesterone receptor (PR) signaling pathway - cell viability counter screen (AID 1346798). Also: series mostly up to about 92 µM; nearly all actives have a fitted effect of over 50% in size. A digest of the protocol: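 ATP content as viability readout: CellTiter-Glo luminescence, 30 min room temperature, in PR-UAS-bla HEK293T cells after 16 hr compound/R5020 treatment at 37C and 5% CO2.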
Assay [12] can be described thus: qHTS assay to identify small molecule agonists of the progesterone receptor (PR) signaling pathway - cell viability counter screen (AID 1346799; calls by dose curve; also: nearly all actives have a fitted effect of over 45% in size). A digest of the protocol:
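Cytotoxicity in PR-bla HEK293T cells: 16 h compound, 37C; CellTiter-Glo added post-FRET read; luminescence after 30 min RT.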

Assay [13] in a line: qHTS assay to identify small molecule antagonists of the TGF-beta/Smad signaling pathway - cell viability counter screen (AID 1346824). Also: nearly all actives have a fitted effect of over 50% in size. In a few lines: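 Cytotoxicity counter-screen run in the same wells as the beta-lactamase Smad reporter read: CellTiter-Glo luminescence after 30 min at room temperature. HEK 293T SBE-bla cells had 5 hr compound exposure at 37 C with TGF-beta1 (0.25 ng/mL stock).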

Assay [14] can be described thus: qHTS assay to identify small molecule agonists of the TGF-beta/Smad signaling pathway - cell viability counter screen (AID 1346829). Also: top concentration of the series differs between compounds; nearly all actives have a fitted effect of over 45% in size. A digest of the protocol:
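Here the cytotoxicity of library compounds is measured in SBE-bla HEK 293T cells treated for 5 hr, using CellTiter-Glo added to wells already read for the beta-lactamase reporter.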

Assay [15] is described as follows: qHTS assay to identify small molecule agonists of the TGF-beta/Smad signaling pathway (AID 1346859; active = well fitted activation curve with a large enough effect in the signal ratio in the repeat runs, not every such curve was filed as active; the % refers to the signal ratio; also: series mostly up to about 77 µM). In a few lines: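 Stable Smad binding element-beta-lactamase HEK 293T cells; 5 hr compound exposure at 37 C under 5% CO2; 2 hr room-temperature substrate step; fluorescence excited at 405 nm, collected at 460 nm and 530 nm.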
Assay [16] addresses Thyrotropin-releasing hormone receptor (Homo sapiens) (UniProt P34981). The assay can be described thus: qHTS assay to identify small molecule antagonists of the thyrotropin-releasing hormone receptor (TRHR) signaling pathway (AID 1346877; active = well fitted inhibition curve with a large enough effect in the repeat runs, not every such curve was filed as active; also: series mostly up to about 51 µM). In a few lines: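 Intracellular calcium fluorescence, read kinetically every second over 3 min, reports TRH-evoked signalling in HEK293 cells carrying TRHR. Test compounds were added 5 min ahead of a 1 nM TRH challenge.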

Assay [17] has the same target. Description: qHTS assay to identify small molecule agonists of the thyrotropin-releasing hormone receptor (TRHR) signaling pathway (AID 1346891; calls by dose curve; also: potency is read from the fitted curve at half-maximal effect;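 as to activation: HEK293 cells expressing TRHR with calcium dye readout; series mostly up to about 58 µM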). A digest of the protocol:
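In 1536-format, 1500 TRHR-Hek293 cells per well grew 18 h, took up calcium dye for 2 h at 37 °C, received compound, and were read kinetically; 15-point titrations, triplicates.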

Assay [18] deals with Estrogen receptor (Homo sapiens) (UniProt P03372). The assay can be described thus: qHTS assay to identify small molecule agonists of the estrogen receptor alpha (ER-alpha) signaling pathway in the presence of an antagonist (AID 1259383; calls by dose curve; also: top concentration of the series differs between compounds; nearly all actives have a fitted effect of over 15% in size). In a few lines:
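VM7Luc4E2, endog. ER-alpha + 4×ERE-luc; charcoal-stripped FBS, phenol red-free, 5 d; 24hr plating; +10.0nM ICI-182,780 (final); cpds 15 conc, 22hr, 37C/5% CO2; ONE-Glo luminescence.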

Progesterone receptor (Homo sapiens), sequence (P06401 whole entry, looked up): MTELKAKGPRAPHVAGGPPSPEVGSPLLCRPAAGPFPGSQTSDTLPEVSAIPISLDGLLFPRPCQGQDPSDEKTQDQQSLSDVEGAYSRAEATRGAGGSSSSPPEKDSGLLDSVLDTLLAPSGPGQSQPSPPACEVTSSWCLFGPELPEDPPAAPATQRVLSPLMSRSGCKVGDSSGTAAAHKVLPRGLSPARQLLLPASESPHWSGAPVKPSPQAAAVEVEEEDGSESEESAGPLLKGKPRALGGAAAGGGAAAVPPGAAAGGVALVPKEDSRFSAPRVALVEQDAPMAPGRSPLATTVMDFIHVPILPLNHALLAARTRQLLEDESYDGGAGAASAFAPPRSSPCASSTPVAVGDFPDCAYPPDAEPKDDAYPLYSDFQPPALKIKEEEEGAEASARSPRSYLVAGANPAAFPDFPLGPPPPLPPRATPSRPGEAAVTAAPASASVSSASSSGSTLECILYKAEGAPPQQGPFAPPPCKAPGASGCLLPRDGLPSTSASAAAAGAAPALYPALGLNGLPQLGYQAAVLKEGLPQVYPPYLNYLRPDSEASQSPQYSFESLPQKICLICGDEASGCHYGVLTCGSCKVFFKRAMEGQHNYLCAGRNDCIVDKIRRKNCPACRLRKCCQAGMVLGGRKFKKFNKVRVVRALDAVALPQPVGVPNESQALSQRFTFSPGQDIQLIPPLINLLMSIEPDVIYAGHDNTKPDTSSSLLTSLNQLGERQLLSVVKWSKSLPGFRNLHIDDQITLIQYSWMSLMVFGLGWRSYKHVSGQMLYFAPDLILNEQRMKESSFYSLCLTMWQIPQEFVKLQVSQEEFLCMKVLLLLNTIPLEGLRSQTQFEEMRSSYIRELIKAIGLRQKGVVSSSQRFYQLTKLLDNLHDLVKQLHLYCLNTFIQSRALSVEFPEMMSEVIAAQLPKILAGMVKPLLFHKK
Estrogen receptor (Homo sapiens), sequence (P03372 whole entry, looked up): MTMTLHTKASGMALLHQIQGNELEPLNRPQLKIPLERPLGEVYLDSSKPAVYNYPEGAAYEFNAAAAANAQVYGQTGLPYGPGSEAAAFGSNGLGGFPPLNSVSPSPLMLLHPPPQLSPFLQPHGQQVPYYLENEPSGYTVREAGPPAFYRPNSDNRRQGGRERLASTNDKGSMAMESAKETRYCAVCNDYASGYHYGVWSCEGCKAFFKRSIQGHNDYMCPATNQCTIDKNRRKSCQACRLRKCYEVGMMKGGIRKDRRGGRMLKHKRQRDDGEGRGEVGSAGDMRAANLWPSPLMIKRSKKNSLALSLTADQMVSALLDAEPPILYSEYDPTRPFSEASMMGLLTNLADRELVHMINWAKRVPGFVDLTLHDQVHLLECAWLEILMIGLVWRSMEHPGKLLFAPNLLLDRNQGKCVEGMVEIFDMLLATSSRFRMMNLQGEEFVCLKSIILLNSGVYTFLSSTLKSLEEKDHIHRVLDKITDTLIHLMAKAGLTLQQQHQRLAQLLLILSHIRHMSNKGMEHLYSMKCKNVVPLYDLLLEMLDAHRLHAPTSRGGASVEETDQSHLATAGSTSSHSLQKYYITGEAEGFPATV
Androgen receptor (Homo sapiens), sequence (P10275 whole entry, looked up): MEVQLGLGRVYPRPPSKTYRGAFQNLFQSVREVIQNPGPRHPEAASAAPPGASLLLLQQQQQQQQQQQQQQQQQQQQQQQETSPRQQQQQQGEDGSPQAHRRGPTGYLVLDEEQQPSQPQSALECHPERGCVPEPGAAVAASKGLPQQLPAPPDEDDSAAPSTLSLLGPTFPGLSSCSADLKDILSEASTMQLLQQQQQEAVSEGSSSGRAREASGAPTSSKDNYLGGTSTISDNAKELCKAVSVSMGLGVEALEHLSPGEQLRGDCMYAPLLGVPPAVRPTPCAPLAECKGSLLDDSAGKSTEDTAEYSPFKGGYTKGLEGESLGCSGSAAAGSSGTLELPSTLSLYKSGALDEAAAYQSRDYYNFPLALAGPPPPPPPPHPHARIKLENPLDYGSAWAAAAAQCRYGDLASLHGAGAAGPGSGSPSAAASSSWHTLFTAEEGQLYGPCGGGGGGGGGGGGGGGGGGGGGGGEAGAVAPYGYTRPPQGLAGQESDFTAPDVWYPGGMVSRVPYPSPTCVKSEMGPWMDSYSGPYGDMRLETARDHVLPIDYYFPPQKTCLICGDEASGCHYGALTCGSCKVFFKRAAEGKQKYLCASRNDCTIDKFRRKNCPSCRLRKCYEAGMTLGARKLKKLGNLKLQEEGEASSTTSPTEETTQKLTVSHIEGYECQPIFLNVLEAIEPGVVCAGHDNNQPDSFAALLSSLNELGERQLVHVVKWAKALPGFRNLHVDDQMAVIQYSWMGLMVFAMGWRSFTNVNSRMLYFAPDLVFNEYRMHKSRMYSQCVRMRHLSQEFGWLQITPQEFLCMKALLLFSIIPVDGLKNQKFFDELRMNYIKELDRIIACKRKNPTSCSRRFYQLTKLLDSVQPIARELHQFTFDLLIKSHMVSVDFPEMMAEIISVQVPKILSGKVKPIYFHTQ
Thyrotropin receptor (Homo sapiens), sequence (P16473 whole entry, looked up): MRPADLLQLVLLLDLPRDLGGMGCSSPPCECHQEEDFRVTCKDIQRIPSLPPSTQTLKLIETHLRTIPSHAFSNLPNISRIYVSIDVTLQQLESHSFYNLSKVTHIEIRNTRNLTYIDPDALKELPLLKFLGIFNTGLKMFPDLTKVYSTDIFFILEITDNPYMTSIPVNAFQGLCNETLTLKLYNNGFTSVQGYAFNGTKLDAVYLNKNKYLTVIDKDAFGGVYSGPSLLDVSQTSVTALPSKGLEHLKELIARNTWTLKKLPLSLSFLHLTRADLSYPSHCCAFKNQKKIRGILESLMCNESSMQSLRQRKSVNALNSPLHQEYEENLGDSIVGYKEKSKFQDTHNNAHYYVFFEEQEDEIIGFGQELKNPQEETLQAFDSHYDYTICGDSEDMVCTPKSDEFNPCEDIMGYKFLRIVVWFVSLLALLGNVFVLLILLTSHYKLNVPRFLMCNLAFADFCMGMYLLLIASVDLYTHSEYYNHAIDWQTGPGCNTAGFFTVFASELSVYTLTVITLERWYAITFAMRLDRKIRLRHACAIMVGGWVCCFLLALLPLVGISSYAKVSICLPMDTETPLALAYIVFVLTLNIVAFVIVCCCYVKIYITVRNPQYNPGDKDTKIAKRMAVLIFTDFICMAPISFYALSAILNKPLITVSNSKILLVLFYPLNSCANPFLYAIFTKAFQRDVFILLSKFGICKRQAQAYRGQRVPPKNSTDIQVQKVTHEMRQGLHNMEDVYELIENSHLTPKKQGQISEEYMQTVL
Thyrotropin-releasing hormone receptor (Homo sapiens), sequence (P34981 whole entry, looked up): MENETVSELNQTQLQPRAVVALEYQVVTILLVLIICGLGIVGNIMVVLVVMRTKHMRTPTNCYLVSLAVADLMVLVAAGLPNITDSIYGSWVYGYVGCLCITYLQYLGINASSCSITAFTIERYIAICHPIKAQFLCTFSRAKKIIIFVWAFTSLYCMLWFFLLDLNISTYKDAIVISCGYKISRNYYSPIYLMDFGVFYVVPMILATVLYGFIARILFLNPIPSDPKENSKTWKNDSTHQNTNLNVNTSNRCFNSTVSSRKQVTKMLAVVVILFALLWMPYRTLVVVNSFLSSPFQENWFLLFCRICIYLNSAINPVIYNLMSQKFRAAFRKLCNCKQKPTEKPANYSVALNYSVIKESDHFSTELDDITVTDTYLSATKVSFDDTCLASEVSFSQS

With `C[N+](C)(C)CCOC(N)=O`, the Potency entry in [1], in assay [2], in assay [3], in [4], in [5] and in assay [7] was “inactive” each time. Besides, the Potency result in [8], in [9], in assay [10], in [11] and in assay [12] was “inactive” each time. Moreover, the outcome in assay [6], in assay [13], in [14], in assay [15] and in [16] was inactive. For the same molecule, the Potency in [17] was 3.38 µM (active).

Turning to `c1ccc(COCc2ccccc2)cc1`, the Potency result in [1], in assay [2], in [3], in assay [5], in [18] and in [7] was “inactive” throughout. Besides, the Potency result in assay [8], in assay [9], in assay [10], in assay [11], in [12] and in assay [17] was “inactive” in each case. In addition, the molecule was classed as inactive in assay [6], in assay [13], in assay [14], in assay [15] and in assay [16].

Consider `CC1=CC(=O)CC(C)(C)C1(O)/C=C/C(C)=C\C(=O)O` (stereo not drawn), for which the Potency entry in assay [1], in [2], in assay [3], in assay [5], in assay [7] and in assay [8] was “inactive” in each case. The Potency result in assay [9], in [11], in assay [12] and in assay [17] was “inactive” throughout. Further, the call in assay [6], in [13], in [14], in assay [15] and in assay [16] was inactive.

`CCCCCCOC(=O)CCCCCCCC(=O)OCCCCCC`: the Potency result in assay [1], in assay [2], in [3], in [5], in [8] and in assay [9] was “inactive” throughout. The Potency entry in [10], in assay [11], in assay [12] and in assay [17] was “inactive” throughout. For the same molecule, the outcome in [13], in assay [14], in assay [15] and in assay [16] was inactive.

On to `CC1=NN(c2ccc(C(=O)O)cc2)C(=O)C1`, for which the Potency entry in assay [1], in [2], in assay [3], in assay [4], in assay [5] and in assay [8] was “inactive” each time. Besides, the Potency entry in [9], in assay [10], in assay [11], in [12] and in assay [17] was “inactive” each time. The molecule was called inactive in [13], in assay [14], in assay [15] and in assay [16].

Regarding `CC(=O)CC(c1ccc([N+](=O)[O-])cc1)c1c(O)c2ccccc2oc1=O` (stereo not drawn), the Potency result in assay [1], in assay [2], in [3], in assay [5], in [18] and in assay [9] was “inactive” throughout. Besides, the Potency entry in [10], in assay [11] and in assay [12] was “inactive” each time. For the same molecule, the call in [13], in assay [14] and in assay [15] was inactive.

Regarding `O=C(N/N=C/c1ccc([N+](=O)[O-])o1)c1ccc(O)cc1`, the Potency in [1] and in assay [2] was 11.9 µM (active) in each case. The Potency result in [4], in assay [5], in [18], in assay [7], in assay [9] and in assay [11] was “inactive” throughout. The molecule was called inactive in assay [6], in [13], in assay [14], in assay [15] and in assay [16].

With `CC(C)CCCC(=O)O`, the Potency entry in assay [1], in [2], in assay [3], in assay [4], in [5] and in assay [18] was “inactive” each time. Also, the Potency result in assay [8], in assay [9], in assay [10], in assay [11] and in assay [12] was “inactive” throughout. Further, the molecule was called inactive in [13], in [14] and in assay [15].

Turning to `CCC1(C)CC(=O)NC1=O` (stereo not drawn), the Potency entry in [1], in [2], in assay [3], in assay [5], in assay [18] and in [9] was “inactive” throughout. Besides, the Potency result in assay [10], in assay [11], in assay [12] and in assay [17] was “inactive” throughout. Besides, the molecule was classed as inactive in assay [13], in [14], in assay [15] and in assay [16].

In the case of `C/C(=N/NC(=O)c1ccncc1)C(=O)O`, the Potency entry in assay [1], in assay [2], in [3], in assay [4], in [5] and in assay [18] was “inactive” each time. In addition, the Potency result in [7], in [8], in assay [9], in [10], in [11] and in assay [12] was “inactive” in each case. The molecule was classed as inactive in [6], in assay [13], in [14] and in [15].

On to `COc1ccc([C@@H]2Sc3ccccc3NC(=O)[C@@H]2O)cc1`, for which the Potency result in [1], in assay [2], in assay [3], in assay [4], in assay [5] and in [18] was “inactive” in each case. Further, the Potency result in assay [7], in [8], in assay [9] and in assay [12] was “inactive” each time. The result in assay [6], in assay [13], in assay [14] and in assay [15] was inactive.

Turning to `O=C(O)Cc1ccc(-c2ccccc2)cc1`, the Potency result in assay [1], in assay [2], in assay [4], in [5], in assay [18] and in assay [7] was “inactive” in each case. The Potency result in [9], in [10], in assay [11], in assay [12] and in assay [17] was “inactive” in each case. Besides, the outcome in assay [6], in assay [13], in [14], in [15] and in [16] was inactive.

`COC(=O)c1cc(S(N)(=O)=O)ccc1OC`: the Potency result in assay [1], in assay [2], in assay [4], in [5], in assay [18] and in assay [7] was “inactive” in each case. Moreover, the Potency result in [9], in assay [10], in [11] and in assay [12] was “inactive” each time. For the same molecule, the result in assay [6], in assay [13], in assay [14] and in [15] was inactive.

For `CNC(=O)N(c1ccccc1)c1ccccc1`, the Potency in assay [1] was 6.89 µM (active). Besides, the Potency result in assay [2], in assay [3], in assay [4], in assay [5], in assay [18] and in assay [8] was “inactive” in each case. Moreover, the Potency entry in [9], in assay [10], in assay [11], in [12] and in assay [17] was “inactive” each time. In addition, the call in assay [6], in [13], in [14], in [15] and in assay [16] was inactive.
